According to PubChem BioAssay:
Values without a mark were called inactive. For part of these data: Results with a measured potency or affinity are listed apart. Activity calls are given as the source filed them. Unless noted, how the calls were made is not given here.

What was measured:
[1] = antimalarial activity against Dd2 strain (AID 2302;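 active means growth inhibition above 50% at the single 2 µM test dose, taken to imply half-maximal potency below 2 µM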;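 further: 0% = DMSO untreated growth and 100% = chloroquine plus artemisinin killed control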); details: P. falciparum Dd2 in RBCs, LDH growth readout, 72 h; at 2 µM; stronger effect = higher value
[2] = HepG2 cytotoxicity, primary screen, cytotoxicity control for P. falciparum antimalarial project, cell-based, ATP luminescence (AID 2303;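 active means inhibition above 50%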;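 further: 0% = DMSO wells and 100% = digitonin-killed cells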); details: HepG2 viability, 24-48 h, at 10 µM, stronger effect = higher value
[3] = biological target: L-lactate dehydrogenase (Plasmodium falciparum (isolate CDC / Honduras)) (UniProt Q27743); test: PfLDH activity inhibition – cell lysate, 3D7 strain, counter-screen for P. falciparum growth inhibition project (AID 2304);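 further: 0% = vehicle and 100% = reference inhibitor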; details: P. falciparum 3D7 crude extract, LDH APAD/NBT absorbance; at 2 µM; stronger effect = higher value
Chain of L-lactate dehydrogenase (Plasmodium falciparum (isolate CDC / Honduras)) (Q27743 whole entry, looked up): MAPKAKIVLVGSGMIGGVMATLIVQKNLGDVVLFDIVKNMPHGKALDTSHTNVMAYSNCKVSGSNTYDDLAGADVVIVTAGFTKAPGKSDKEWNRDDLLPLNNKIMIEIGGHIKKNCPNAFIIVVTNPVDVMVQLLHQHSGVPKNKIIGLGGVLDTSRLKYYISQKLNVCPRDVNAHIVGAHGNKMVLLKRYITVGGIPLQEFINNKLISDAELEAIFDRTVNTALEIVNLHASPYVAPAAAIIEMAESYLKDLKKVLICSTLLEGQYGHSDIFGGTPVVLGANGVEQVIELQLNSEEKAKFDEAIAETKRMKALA

[4] = inhibition of 3D7 malaria parasite growth – strain 3D7 (AID 2306);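 further: 0% = DMSO wells and 100% = chloroquine plus artemisinin control wells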; details: P. falciparum 3D7 erythrocytic growth, LDH absorbance, 72 h; at 2 µM; stronger effect = higher value
[5] = biological target: Calcium-dependent protein kinase 1 (Plasmodium falciparum (isolate 3D7)) (UniProt P62344); test: PfCDPK1 kinase inhibitors, biochemical, TCAMS library (AID 1159585; cut-off not given, nearly all actives have IC50 up to about 0.98 µM;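 further: inhibitors leave more ATP so luminescence rises with inhibition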); details: recombinant PfCDPK1, Kinase-Glo ATP depletion luminescence
Chain of Calcium-dependent protein kinase 1 (Plasmodium falciparum (isolate 3D7)) (P62344 whole entry, looked up): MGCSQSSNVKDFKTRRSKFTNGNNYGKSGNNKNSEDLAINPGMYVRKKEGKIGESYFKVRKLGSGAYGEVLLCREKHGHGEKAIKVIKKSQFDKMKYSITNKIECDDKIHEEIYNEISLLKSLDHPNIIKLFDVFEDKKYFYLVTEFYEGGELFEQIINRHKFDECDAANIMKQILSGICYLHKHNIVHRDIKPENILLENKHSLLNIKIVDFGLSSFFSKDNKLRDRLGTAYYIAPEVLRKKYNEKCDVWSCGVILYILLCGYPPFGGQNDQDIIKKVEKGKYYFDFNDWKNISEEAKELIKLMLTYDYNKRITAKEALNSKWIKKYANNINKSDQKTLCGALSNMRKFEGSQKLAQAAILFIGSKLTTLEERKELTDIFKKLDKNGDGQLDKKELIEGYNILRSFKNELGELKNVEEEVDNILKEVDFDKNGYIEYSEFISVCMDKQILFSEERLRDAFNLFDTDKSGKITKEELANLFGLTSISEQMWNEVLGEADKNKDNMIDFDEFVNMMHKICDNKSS

[6] = biological target: Plasmodium falciparum protein kinase 6 (PK6, PF3D7_1337100) (UniProt Q8IDW1); test: PfPK6 kinase inhibitors, biochemical, TCAMS library (AID 1159586); details: recombinant PfPK6, Kinase-Glo ATP depletion luminescence
Chain of Plasmodium falciparum protein kinase 6 (PK6, PF3D7_1337100) (Q8IDW1 1-305): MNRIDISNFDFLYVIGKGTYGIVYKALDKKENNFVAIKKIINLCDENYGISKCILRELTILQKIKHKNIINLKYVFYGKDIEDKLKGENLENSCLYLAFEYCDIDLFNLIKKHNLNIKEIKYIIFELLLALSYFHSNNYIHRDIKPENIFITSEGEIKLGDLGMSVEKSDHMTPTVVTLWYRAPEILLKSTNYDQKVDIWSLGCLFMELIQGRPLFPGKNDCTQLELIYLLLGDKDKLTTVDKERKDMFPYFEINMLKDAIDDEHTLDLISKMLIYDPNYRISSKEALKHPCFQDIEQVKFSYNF

[7] = biological target: Protein kinase 7 (PK7), Plasmodium falciparum 3D7 (PF3D7_0213400) (UniProt Q7YTF7); test: inhibition of Plasmodium PK7 catalytic activity – biochemical, TCAMS antimalarial set, Kinase-Glo luminescence (AID 1159587); details: recombinant PfPK7, Kinase-Glo ATP depletion luminescence
Chain of Protein kinase 7 (PK7), Plasmodium falciparum 3D7 (PF3D7_0213400) (Q7YTF7 1-343): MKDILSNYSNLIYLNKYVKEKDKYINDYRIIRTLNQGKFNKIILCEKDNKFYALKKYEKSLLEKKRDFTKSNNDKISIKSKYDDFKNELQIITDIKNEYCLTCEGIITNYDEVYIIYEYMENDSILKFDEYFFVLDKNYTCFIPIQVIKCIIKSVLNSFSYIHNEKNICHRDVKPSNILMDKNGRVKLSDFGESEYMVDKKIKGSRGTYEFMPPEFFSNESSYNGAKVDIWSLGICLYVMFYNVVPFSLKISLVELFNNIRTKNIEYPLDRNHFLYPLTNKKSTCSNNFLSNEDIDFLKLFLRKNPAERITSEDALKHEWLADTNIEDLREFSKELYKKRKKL

[8] = biological target: Calcium-dependent protein kinase 4 (Plasmodium falciparum (isolate 3D7)) (UniProt Q8IBS5); test: PfCDPK4 kinase inhibitors, biochemical, TCAMS library (AID 1159588; cut-off not given, nearly all actives have IC50 up to about 0.91 µM); details: recombinant PfCDPK4, Kinase-Glo ATP depletion luminescence
Chain of Calcium-dependent protein kinase 4 (Plasmodium falciparum (isolate 3D7)) (Q8IBS5 whole entry, looked up): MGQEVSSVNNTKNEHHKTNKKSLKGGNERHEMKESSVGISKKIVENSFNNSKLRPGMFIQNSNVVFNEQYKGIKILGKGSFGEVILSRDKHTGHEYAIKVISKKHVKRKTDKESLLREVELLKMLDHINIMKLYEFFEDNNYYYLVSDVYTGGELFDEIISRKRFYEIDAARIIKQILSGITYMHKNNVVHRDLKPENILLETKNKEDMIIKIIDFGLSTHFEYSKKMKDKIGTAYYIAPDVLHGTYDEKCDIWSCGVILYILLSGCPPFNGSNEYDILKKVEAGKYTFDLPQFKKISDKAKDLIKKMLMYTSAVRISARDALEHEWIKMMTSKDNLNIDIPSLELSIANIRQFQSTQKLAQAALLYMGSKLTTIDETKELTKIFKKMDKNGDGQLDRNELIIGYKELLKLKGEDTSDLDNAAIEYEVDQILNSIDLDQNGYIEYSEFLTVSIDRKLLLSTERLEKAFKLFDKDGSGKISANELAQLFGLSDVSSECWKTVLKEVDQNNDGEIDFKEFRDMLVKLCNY

| SMILES | growth inhibition [1] | inhibition [2] | inhibition [3] [%] | growth inhibition [4] | outcome [5] | outcome [6] | outcome [7] | outcome [8] |
| --- | --- | --- | --- | --- | --- | --- | --- | --- |
| CN1CCOc2ccc(Nc3nnc(-c4cccc(-c5cccnc5)c4)o3)cc2C1 | 100% (active) | -4% | -1 | 100% (active) | inactive | inactive | inactive | inactive |
| O=C(NCc1cccc(F)c1)Nc1cccc(-c2cccc(-c3nc4ccc(C(F)(F)F)cc4[nH]3)c2)c1 | 32% | 55% (active) | -7 | 93% (active) | inactive | inactive | inactive | inactive |
| COc1cc(Cc2cnc(N)nc2N)cc(OCCCCC#N)c1OC | -1% | – | 8 | 86% (active) | inactive | inactive | inactive | inactive |
| O=C(/C=C/c1ccc(Cl)c(Cl)c1)NCCCCCN1CCCC(CNC(=O)c2sc3ccccc3c2Cl)C1 (stereo not given) | -3% | 42% | 4 | 98% (active) | inactive | inactive | inactive | inactive |
| OC(CNCc1cccc(Oc2ccc(Cl)cc2)c1)c1cccc(C(F)(F)F)c1 (stereo not given) | 78% (active) | -1% | 3 | 94% (active) | inactive | inactive | inactive | inactive |
| CC(C)c1cc2c(cc1O)C(Cc1ccccc1Cl)N(C)CC2 (stereo not given) | 33% | -7% | -4 | 97% (active) | inactive | inactive | inactive | inactive |
| CCc1cc(Br)c2c(c1)C(NCCCNc1cc(=O)c3ccccc3[nH]1)CCN2 (stereo not given) | 20% | 13% | -1 | 94% (active) | inactive | inactive | inactive | inactive |
| CC(C)c1sc(-c2ccc(C(C)(C)C)cc2)nc1C(=O)NCCCN1CCCC1=O | 92% (active) | -2% | 1 | 96% (active) | inactive | inactive | inactive | inactive |
| COc1ccc(C2CCN(CCN3CCC(NC(=O)c4ccc(-c5cccc(C(F)(F)F)c5C(F)(F)F)cc4)CC3)CC2)c(OC)c1 | 61% (active) | 35% | -4 | 102% (active) | inactive | inactive | inactive | inactive |
| Cc1nc2ccc(S(=O)(=O)Nc3ccc(C(=O)N[C@@H](CCC(=O)O)C(=O)O)cc3)cc2c(=O)[nH]1 | 2% | – | 7 | 94% (active) | inactive | inactive | inactive | inactive |
| CC(C)(C)c1ccc(Cc2cccc3nc(N)nc(N)c23)cc1 | 51% (active) | – | 4 | 100% (active) | inactive | inactive | inactive | inactive |
| Nc1nc(N)c2c3c(ccc2n1)CCC3 | 2% | – | -3 | 92% (active) | inactive | inactive | inactive | inactive |
| CCCCNc1c(CC)c(C)c(C#N)c2nc3ccccc3n12 | 100% (active) | 3% | -5 | 100% (active) | inactive | inactive | inactive | inactive |
| Nc1nc(N)c2cc(Cc3ccccc3Cl)cnc2n1 | -2% | – | 4 | 93% (active) | inactive | inactive | inactive | inactive |
| CC(C)(C)NCCN(Cc1ccc(-c2ccc(C(F)(F)F)cc2)cc1)C(=O)Cn1c(CCc2cccc(F)c2F)nc(=O)c2c1CCC2 | 48% | 6% | 6 | 95% (active) | inactive | inactive | inactive | inactive |
| Cc1[nH]c(C)c(-c2ccc(Oc3cc(Cl)cc(Cl)c3)cc2)c(=O)c1Cl | 96% (active) | – | -7 | 96% (active) | inactive | inactive | inactive | inactive |
| O=C(Nc1ccc(-c2ccc(-c3nc4ccc(C(F)(F)F)cc4[nH]3)s2)cc1)c1cnc[nH]1 | 61% (active) | 66% (active) | 5 | 92% (active) | inactive | inactive | inactive | inactive |
| Fc1cccc(CNc2ncc(-c3ccsc3)c(-c3nccs3)n2)c1 | 85% (active) | 15% | 0 | 91% (active) | inactive | inactive | inactive | inactive |
| COc1ccc2c(OC)cccc2c1CNCCCCCCNCc1c(OC)ccc2c(OC)cccc12 | 28% | – | -5 | 92% (active) | inactive | inactive | inactive | inactive |
| NC1=NC(c2ccccc2)(c2ccccc2)C(=O)N1Cc1ccccc1Br | 38% | 36% | 4 | 93% (active) | inactive | inactive | inactive | inactive |

| SMILES | growth inhibition [1] | inhibition [2] | inhibition [3] [%] | growth inhibition [4] | outcome [5] | outcome [6] | outcome [7] | outcome [8] |
| --- | --- | --- | --- | --- | --- | --- | --- | --- |
| CCN(CC)CCCC(C)Nc1ccnc2cc(C#N)ccc12 (stereo not given) | 80% (active) | – | -1 | 100% (active) | inactive | inactive | inactive | inactive |
| CN(C)CCCOC(=O)c1cc2cc(-c3ccccc3)ccc2n1S(=O)(=O)Cc1ccccc1 | 70% (active) | 13% | -5 | 101% (active) | inactive | inactive | inactive | inactive |
| CCCCCCOc1ccc2ccccc2c1CNCCCCCCNCc1c(OCCCCCC)ccc2ccccc12 | 55% (active) | – | 6 | 85% (active) | inactive | inactive | inactive | inactive |
| CCOc1cc(Cc2cnc(N)nc2N)ccc1OC | -4% | – | -1 | 88% (active) | inactive | inactive | inactive | inactive |
| NS(=O)(=O)Cc1cccc(-c2ccnc3ccc(-c4cccc(S(N)(=O)=O)c4)cc23)c1 | 42% | 39% | -2 | 98% (active) | inactive | inactive | inactive | inactive |
| COc1cccc([C@@H](CC(=O)Nc2cc(C(F)(F)F)ccc2OC)Nc2ccc(C#N)c3ccccc23)c1 | 53% (active) | 19% | -3 | 96% (active) | inactive | inactive | inactive | inactive |
| CC(=O)Oc1c(C(=O)C2CCC(C(C)(C)C)CC2)c(OC(C)=O)c2ccccc2c1OC(C)=O (stereo not given) | 96% (active) | 9% | 2 | 96% (active) | inactive | inactive | inactive | inactive |
| CCCCCNc1ccnc2cc(Cl)ccc12 | 99% (active) | 12% | -2 | 97% (active) | inactive | inactive | inactive | inactive |
| Cc1nc2nc(N)nc(N)c2c(C)c1Cc1ccc(N)cc1 | -2% | – | -4 | 97% (active) | inactive | inactive | inactive | inactive |
| CCCCCCCN(Cc1ccc(OC(C)(C)C(=O)OCC)cc1)C(=O)Cc1ccc(F)cc1F | 95% (active) | – | -3 | 93% (active) | inactive | inactive | inactive | inactive |
| CCn1ccc2c(N3CCCCS3(=O)=O)cc(C(=O)N[C@@H](Cc3ccccc3)[C@H](O)CNC(C)(C)c3cccc(C(F)(F)F)c3)cc21 | 98% (active) | 6% | -4 | 97% (active) | inactive | inactive | inactive | inactive |
| Oc1c(CNC2CCCCC2)cc(Cl)c2ccccc12 | 101% (active) | – | 0 | 98% (active) | inactive | inactive | inactive | inactive |
| C=CCn1c(=N)n(CC(O)c2ccc(Cl)c(Cl)c2)c2ccccc21 (stereo not given) | 80% (active) | 15% | 1 | 91% (active) | inactive | inactive | inactive | inactive |
| CC(=NNC(=S)NCc1ccco1)c1ccccn1 | 100% (active) | – | -6 | 99% (active) | inactive | inactive | inactive | inactive |
| CN(C)S(=O)(=O)n1ncc2c3c(N)nc(N)nc3ccc21 | 0% | – | -4 | 96% (active) | inactive | inactive | inactive | inactive |
| COc1ccc(Cc2cnc(N)nc2N)cc1OCCCOc1ccccc1 | 4% | – | 6 | 91% (active) | inactive | inactive | inactive | inactive |
| Cc1[nH]c(C)c(-c2ccc(Oc3ccc(F)cc3)cc2)c(=O)c1Br | 98% (active) | – | -1 | 100% (active) | inactive | inactive | inactive | inactive |
| COc1ccc(Cc2c(Cl)nc3nc(N)nc(N)c3c2C)cc1 | 3% | – | 6 | 94% (active) | inactive | inactive | inactive | inactive |
| CC1CCN(Cc2c(O)ccc3c(CN4CCC(C)CC4)c(O)ccc23)CC1 | 86% (active) | – | -3 | 102% (active) | inactive | inactive | inactive | inactive |
| CCCc1ccc(Cc2cnc3nc(N)nc(N)c3c2C)cc1 | -3% | – | 4 | 98% (active) | inactive | inactive | inactive | inactive |
